Reference: PubChem BioAssay AID1159580 (chemical genetic matrix, 2015)
Where “and” joins values, the source holds several entries; their conditions need not be identical. Equal values may be shown once. Screen size: about 5,500 compounds; about 2,000 (36%) were called active. Inconclusive results (about 18%) are left out. No stated cut-off is given here; in the data, active means normalized growth mostly below about 0.91 (no sharp cut-off); inconclusive means no clear call, values can overlap the other calls; inactive means mostly above about 0.92. Some of the results follow. Some structures have more than one record in an assay (separate samples or runs), and their calls can disagree.

Assay: chemical genetic growth profiling, strain panel (AID 1159580);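 further: tested at 20 µM; growth read once vehicle control cultures reached saturation at 30 °C; 1 = growth at the plate median or of vehicle wells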
Settings: S. cerevisiae deletion strains, growth OD

Measured: normalized growth

O=c1c2ccccc2[se]n1-c1ccccc1
inactive: locus YAL040C, strain CLN3, stronger effect = lower value 0.981 | locus YBR171W, strain sec66, stronger effect = lower value 0.927 | locus YBR229C, strain ROT2, stronger effect = lower value 1.02 | locus YCL061C, strain MRC1 (second series), stronger effect = lower value 0.952 | locus YDL185W, strain tfp1, stronger effect = lower value 0.999 | locus YDR363W, strain ESC2, stronger effect = lower value 0.988 | locus YER002W, strain NOP16, stronger effect = lower value 0.999 | locus YER111C, strain swi4, stronger effect = lower value 0.937 | locus YJL187C, strain SWE1 (second series), stronger effect = lower value 0.907 | locus YJR066W, strain TOR1, stronger effect = lower value 0.883
0.0625 (active) and 0.862 (inactive): locus YGR229C, strain SMI1, stronger effect = lower value
active: locus YAL021C, strain ccr4, stronger effect = lower value 0.0697 | locus YAL026C, strain drs2, stronger effect = lower value 0.0626 | locus YAL030W, strain snc1, stronger effect = lower value 0.057 | locus YBL061C, strain skt5, stronger effect = lower value 0.0616 | locus YBR009C, strain hhf1, stronger effect = lower value 0.067 | locus YBR021W, strain FUR4, stronger effect = lower value 0.0951 | locus YBR023C, strain chs3, stronger effect = lower value 0.0842 | locus YBR231C, strain swc5, stronger effect = lower value 0.129 | locus YBR279W, strain paf1, stronger effect = lower value 0.0647 | locus YCL011C, strain gbp2, stronger effect = lower value 0.057 | locus YCL016C, strain dcc1, stronger effect = lower value 0.102 | locus YCL029C, strain bik1, stronger effect = lower value 0.873 | locus YCL061C, strain MRC1, stronger effect = lower value 0.0738 | locus YCL069W, strain vba3, stronger effect = lower value 0.0606 | locus YCR088W, strain abp1, stronger effect = lower value 0.0595 | locus YDL005C, strain med2, stronger effect = lower value 0.071 | locus YDL035C, strain GPR1, stronger effect = lower value 0.0537 | locus YDL040C, strain nat1, stronger effect = lower value 0.909 | locus YDL074C, strain BRE1, stronger effect = lower value 0.0969 | locus YDL101C, strain DUN1, stronger effect = lower value 0.869 | locus YDL134C, strain PPH21, stronger effect = lower value 0.0461 | locus YDL192W, strain arf1, stronger effect = lower value 0.0608 | locus YDR001C, strain nth1, stronger effect = lower value 0.0663 | locus YDR069C, strain doa4, stronger effect = lower value 0.0621 | locus YDR101C, strain arx1, stronger effect = lower value 0.437 | locus YDR137W, strain rgp1, stronger effect = lower value 0.754 | locus YDR159W, strain sac3, stronger effect = lower value 0.854 | locus YDR162C, strain NBP2, stronger effect = lower value 0.054 | locus YDR195W, strain ref2 1.46 [resistant] | locus YDR297W, strain sur2, stronger effect = lower value 0.06 | locus YDR318W, strain mcm21, stronger effect = lower value 0.0683 | locus YDR334W, strain swr1, stronger effect = lower value 0.0625 | locus YDR335W, strain msn5, stronger effect = lower value 0.574 | locus YDR388W, stronger effect = lower value 0.0602 | locus YDR392W, strain spt3, stronger effect = lower value 0.0762 | locus YDR502C, strain sam2, stronger effect = lower value 0.0635 | locus YEL003W, strain gim4, stronger effect = lower value 0.106 | locus YEL037C, strain rad23, stronger effect = lower value 0.0632 | locus YEL061C, strain CIN8 (second series), stronger effect = lower value 0.0621 | locus YEL061C, strain CIN8, stronger effect = lower value 0.0485 | locus YER015W, strain faa2, stronger effect = lower value 0.0679 | locus YER016W, strain bim1, stronger effect = lower value 0.147 | locus YER110C, stronger effect = lower value 0.0784 | locus YER155C, strain BEM2 (second series), stronger effect = lower value 0.0943 | locus YER155C, strain BEM2, stronger effect = lower value 0.0677 | locus YER167W, strain BCK2, stronger effect = lower value 0.0545 | locus YFR010W, strain ubp6, stronger effect = lower value 0.07 | locus YGL078C, strain dbp3, stronger effect = lower value 0.0555 | locus YGL086W, strain mad1, stronger effect = lower value 0.062 | locus YGL167C, strain pmr1, stronger effect = lower value 0.0891 | locus YGL173C, strain kem1, stronger effect = lower value 0.0711 | locus YGL227W, strain vid30, stronger effect = lower value 0.0629 | locus YGL240W, strain doc1, stronger effect = lower value 0.0921 | locus YGL248W, strain PDE1, stronger effect = lower value 0.0477 | locus YGL253W, strain hxk2, stronger effect = lower value 0.0553 | locus YGR135W, strain pre9, stronger effect = lower value 0.0669 | locus YGR252W, strain gcn5, stronger effect = lower value 0.162 | locus YHR013C, strain ard1, stronger effect = lower value 0.11 | locus YHR027C, strain rpn1, stronger effect = lower value 0.0642 | locus YHR030C, strain SLT2, stronger effect = lower value 0.0507 and 0.0959 | locus YHR079C, strain IRE1 (second series), stronger effect = lower value 0.65 | locus YHR079C, strain IRE1, stronger effect = lower value 0.12 | locus YHR094C, strain hxt1, stronger effect = lower value 0.0617 | locus YHR129C, strain ARP1, stronger effect = lower value 0.0594 | locus YHR142W, strain chs7, stronger effect = lower value 0.0813 | locus YHR200W, strain rpn10, stronger effect = lower value 0.0601 | locus YIL066C, strain RNR3, stronger effect = lower value 0.0543 | locus YIL073C, strain SPO22, stronger effect = lower value 0.114 | locus YIL125W, strain kgd1, stronger effect = lower value 0.0566 | locus YIR030C, strain dcg1, stronger effect = lower value 0.0629 | locus YJL092W, strain hpr5, stronger effect = lower value 0.0617 | locus YJL095W, strain BCK1 (second series), stronger effect = lower value 0.0731 | locus YJL095W, strain BCK1, stronger effect = lower value 0.12 and 0.111 | locus YJL115W, strain asf1, stronger effect = lower value 0.0858 | locus YJL129C, strain trk1, stronger effect = lower value 0.769 | locus YJL134W, strain LCB3, stronger effect = lower value 0.0503 | locus YJL154C, strain vps35, stronger effect = lower value 0.0602 | locus YJL164C, strain tpk1, stronger effect = lower value 0.0617 | locus YJL166W, strain qcr8, stronger effect = lower value 0.0635 | locus YJL168C, strain set2, stronger effect = lower value 0.0616 | locus YJR043C, strain POL32, stronger effect = lower value 0.0678
0.0598 (active) and 0.956 (inactive): locus YDR150W, strain NUM1, stronger effect = lower value
0.0595 (active) and 0.975 (inactive): locus YGR078C, strain PAC10, stronger effect = lower value
0.0627 (active) and 0.948 (inactive): locus YAL013W, strain DEP1, stronger effect = lower value
